# An excerpt weighted towards active compounds, which were near 2.6% of everything screened.
# A3G deaminase – APOBEC3G DNA deaminase inhibitors, primary screen, biochemical, fluorescence, single-stranded DNA substrate, uHTS. DNA dC->dU-editing enzyme APOBEC-3G (Homo sapiens), Q9HC16. recombinant A3G, ssDNA deamination FAM/TAMRA fluorescence. inhibition, % at 20 µM. 330,000 compounds, 0.28% hits. AID 493012, 2011;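 active = inhibition of at least 40% at 20 µM, with no more than 30% in the related APOBEC3A deaminase screen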;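 also: plate controls were DMSO wells with A3G for no effect and wells lacking A3G enzyme for full effect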
# Target sequence (Q9HC16 whole entry, looked up): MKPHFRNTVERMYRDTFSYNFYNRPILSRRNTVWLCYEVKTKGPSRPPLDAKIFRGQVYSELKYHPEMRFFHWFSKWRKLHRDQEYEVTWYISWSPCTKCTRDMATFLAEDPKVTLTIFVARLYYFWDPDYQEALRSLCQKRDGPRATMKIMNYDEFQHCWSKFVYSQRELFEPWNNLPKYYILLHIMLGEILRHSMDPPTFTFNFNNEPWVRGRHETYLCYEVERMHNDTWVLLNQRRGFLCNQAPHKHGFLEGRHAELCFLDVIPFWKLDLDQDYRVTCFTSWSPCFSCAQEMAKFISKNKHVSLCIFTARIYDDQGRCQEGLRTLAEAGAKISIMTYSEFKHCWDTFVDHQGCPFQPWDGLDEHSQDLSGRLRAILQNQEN
# eIF4H FP inh – human eIF4H binding inhibitors, primary screen, translation initiation inhibitor project, biochemical, uHTS, fluorescence polarization | eIF4H fluorescence polarization binding assay | inhibition, % at 35 µM | 290,000 compounds, 0.94% hits;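 also: calls also rest on retests at 20 µM and on dose response follow-up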
# PABP polyA inh – PABP poly(A) RNA binding inhibitors, primary screen, biochemical, fluorescence polarization, uHTS | 290,000 compounds, 1% hits | calls only at 35 µM | Polyadenylate-binding protein 1 (Homo sapiens), P11940;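 also: calls also rest on retests at 20 µM and on dose response follow-up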
# APOBEC3A inh – APOBEC3A ssDNA deaminase inhibitors, primary screen, selectivity assay for APOBEC3G inhibitor project, biochemical, FAM/TAMRA oligo cleavage fluorescence; DNA dC->dU-editing enzyme APOBEC-3A (Homo sapiens), P31941; recombinant A3A, FAM/TAMRA ssDNA deamination fluorescence; inhibition, % at 20 µM; 330,000 compounds, 0.41% hits;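 active = at least 40% inhibition at 20 µM here, with at most 30% in a related deaminase screen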;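 also: plate controls were A3A with DMSO for no effect and wells lacking A3A enzyme for full effect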
# Target sequence (P31941 whole entry, looked up): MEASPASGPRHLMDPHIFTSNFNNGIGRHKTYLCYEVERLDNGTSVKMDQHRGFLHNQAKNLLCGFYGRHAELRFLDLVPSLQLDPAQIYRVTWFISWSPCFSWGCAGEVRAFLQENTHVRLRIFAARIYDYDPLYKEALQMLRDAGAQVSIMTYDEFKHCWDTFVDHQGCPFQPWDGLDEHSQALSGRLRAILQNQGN
# PHOSPHO1 block – PubChem AID 1565. Phosphoethanolamine/phosphocholine phosphatase (Homo sapiens), Q8TCT1. recombinant PHOSPHO1, absorbance phosphatase assay. inhibition, % at 13.3 µM. 290,000 compounds, 1.1% hits; in the data active = inhibition above about 60%
# MLLE-PAM2 inh – inhibitors of PABP1 MLLE–PAM2 peptide binding, primary screen, biochemical, fluorescence polarization, FITC-PAM2, GST-MLLE; inhibition, % at 20 µM; 360,000 compounds, 0.36% hits; in the data active = inhibition above about 35%, passing the limit was not always enough;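 also: plate controls were DMSO wells with GST-MLLE for no effect and wells lacking GST-MLLE protein for full effect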
# APOBEC3A confirm – APOBEC3A deaminase inhibitors, retest, confirmation, selectivity assay for APOBEC3G inhibitor project, biochemical, single concentration, fluorescence readout; shares compounds with APOBEC3A inh; inhibition, % at 20 µM; AID 493151, 2011; recombinant A3A, ssDNA deaminase UDG fluorescence assay; 1,400 compounds, 63% hits;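 active = inhibition reaching a set limit, 80% of the first screen's cutoff, at 20 µM in any replicate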;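 also: plate controls were DMSO wells with A3A for no effect and wells lacking A3A enzyme for full effect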
# UDG ctr A3A – E. coli UDG inhibitors, confirmation, counter-screen for APOBEC3A inhibitor project, biochemical, single concentration, fluorescence, FAM/TAMRA oligo; AID 504714, 2011; UDG counterscreen, FAM/TAMRA uracil oligo fluorescence; shares compounds with APOBEC3A inh; inhibition, % at 20 µM; 1,000 tested, under 10 active
# * marks the source's active call; other numbers are inactive results; i = inactive; u = inconclusive; x = no result shown; + = active, no number; ! = not confirmed by another sample. Unless noted, no rule for the calls is given here.
SMILES,A3G deaminase,eIF4H FP inh,PABP polyA inh,APOBEC3A inh,PHOSPHO1 block,MLLE-PAM2 inh,others
Cc1ccc2c(c1)C1C[N+](C)(CC(=O)c3ccc(Cl)cc3Cl)CCC1N2C(=O)c1ccc(F)cc1 (stereo unspecified),13,x,x,79*,x,-59,APOBEC3A confirm=79*;UDG ctr A3A=-2
CCOc1c(P(=S)(N(C)C)N(C)C)c(C)nn1-c1ccccc1,5,1,i,42*,0,5,APOBEC3A confirm=4
CCC12CN3CC(CC)(CN(C1)C3c1cccnc1)C2=O (stereo unspecified),0,-3,i,2,33,-15,
CCC(=O)N1N=C(c2c(O)n(CCc3ccccc3)c(=O)[nH]c2=O)CC1c1ccc(OC)c(OC)c1 (stereo unspecified),-8,18,i,-4,27,0,
COC(=O)C1=C(c2ccc(Cl)c(C(F)(F)F)c2)C[C@@H]2CC[C@H]1N2C(=O)NCC1CC1,-7,x,x,1,x,5,
C[N+]12CCC(CC1)C(C(O)(c1cccc(Cl)c1)c1cccc(Cl)c1)C2 (stereo unspecified),20,-9,i,86*,-49,-114,APOBEC3A confirm=75*;UDG ctr A3A=3
Cc1ccccc1N1C(=O)/C(=C/c2ccco2)C(=O)NC1=S,x,75*,+,x,-56,x,
Cc1cc(C(=O)CN2CCCC2)c(C)n1-c1ccc(F)cc1,1,13,i,5,30,5,
Cn1c[n+](C)cc1C(O)c1ccccc1 (stereo unspecified),17,7,+,60*,96*!,-140,APOBEC3A confirm=51*;UDG ctr A3A=-3
CCCCn1c(O)c(C(C)=Nc2c(C)n(C)n(-c3ccccc3)c2=O)c(=O)[nH]c1=O,-2,14,i,1,-2,-7,
CC(C)(C)C(=O)c1cn(CC(=O)NCc2ccco2)c2ccccc12,15,-10,+,59*,-11,-143,APOBEC3A confirm=46*;UDG ctr A3A=-2
CC[N+]12CCC(CC1)C(C(O)(c1ccccc1)c1ccccc1)C2 (stereo unspecified),-5,-6,i,0,20,7,
O=C(OCC(=O)c1ccc([N+](=O)[O-])cc1)/C(=C/c1ccc(Cl)cc1)NC(=O)c1ccccc1,-9,-5,i,3,7,16,
FC(F)(F)c1ccc2c(c1)N(CCCN1CCN(CCCl)CC1)c1ccccc1S2,-3,-5,i,-2,64*,1,
O=[N+]([O-])c1ccc(N2CCCCCC2)c2ncccc12,-7,1,i,1,28,-3,
O=C1NC(=S)NC(=O)C12C(c1ccc(F)cc1)NC(=S)NC2c1ccc(F)cc1 (stereo unspecified),-6,4,i,-2,95*,-3,
CC/C(=N\Nc1cccc2ccccc12)c1c(O)[nH]c(=O)[nH]c1=O,37,54*,i,-2,3,-9,
Cc1ccc(C(C)C)c(OCC(=O)N2CCN(Cc3nc4cc([N+](=O)[O-])ccc4n3C)CC2)c1,-5,-2,i,-4,-10,-6,
CCOc1ccccc1N=C1SCCCN1C,22,x,x,47*,92*,-105,APOBEC3A confirm=73*;UDG ctr A3A=1
CN(C)CC1CCCCC1OC(=O)Cc1ccc(Cl)c([N+](=O)[O-])c1 (stereo unspecified),15,-6,i,55*,2,-139,APOBEC3A confirm=74*;UDG ctr A3A=1
COc1ccc(-n2c(C)cc(C(=O)C[N+]34CCN(CC3)CC4)c2C)cc1,10,1,i,59*,-15,-99,APOBEC3A confirm=70*;UDG ctr A3A=2
C[N+]1(C)C2CCC1CC(OC(=O)C(CO)c1ccccc1)C2 (stereo unspecified),17,6,i,68*,-10,-116,APOBEC3A confirm=74*;UDG ctr A3A=-4
CSCCC(c1nnnn1-c1ccc2c(c1)OCCO2)N1CCC(n2c(=O)[nH]c3ccccc32)CC1 (stereo unspecified),x,x,x,x,x,14,
Cc1ccc2c(c1)C1CN(C)CCC1N2C(=O)c1cccs1 (stereo unspecified),2,0,i,-1,-30,-3,
C=CCN1CC[C@]23c4c5ccc(O)c4O[C@H]2/C(=N/NC(=O)c2ccccc2)CC[C@@]3(O)[C@H]1C5,-5,x,x,-1,x,-1,
SMILES,A3G deaminase,eIF4H FP inh,PABP polyA inh,APOBEC3A inh,PHOSPHO1 block,MLLE-PAM2 inh,others
Cc1cc2c(C(C)C)c(O)c(O)c(C=O)c2c(O)c1-c1c(C)cc2c(C(C)C)c(O)c(O)c(C=O)c2c1O,x,95,+,x,4,9,
Cc1cc(C)c(-n2c(O)c(/C=N/NC(=O)c3ccncc3)c(=O)[nH]c2=O)c(C)c1,-6,57*,+,-3,12,-24,
Cc1ccc(-n2c(O)c(C=Nc3ccc(S(=O)(=O)N(C)C)cc3)c(=O)[nH]c2=O)cc1,-7,u,+,-1,40,-3,
C[N+]1(C)C2CCC1CC(OC(=O)c1ccccc1)C2 (stereo unspecified),17,1,i,50*,13,-85,APOBEC3A confirm=67*;UDG ctr A3A=1
NS(=O)(=O)c1ccc(-c2ccc(C=C3C(=O)NC(=O)NC3=O)o2)cc1,15,u,i,2,-26,-1,
O=c1[nH]c(=O)n(CCC2=CCCCC2)c(O)c1/C=N/Nc1ccccc1,22,2,i,1,-18,-12,
O=c1[nH]c(=S)[nH]c(O)c1N=Nc1ccc2c(c1)OCO2,-2,53*,i,3,-31,-34,
C[N+]1(C)[C@@H]2CC[C@H]1CC(OC(=O)C(CO)c1ccccc1)C2 (stereo partly specified),-2,-10,i,0,6,0,
O=c1[nH]c(O)c(C=Nc2cccc(F)c2)c(=O)[nH]1,-2,2,i,1,42,-2,
CCc1ccccc1NC(=O)CN1CCN(C(=O)COc2ccccc2C#N)CC1,-5,x,x,5,x,-10,
COC(=O)C1=C(c2c(C)noc2C)C[C@@H]2CC[C@H]1N2C(=O)NC1CCCCC1,-9,x,x,-1,x,-2,
COP(=S)(OC)SCN1C(=O)c2ccccc2C1=O,12,3,i,-4,77*,28,
Oc1ccccc1C1NCc2ccccc2-n2cccc21 (stereo unspecified),-8,-2,i,-4,20,7,

# Screens: PubChem, Sanford-Burnham Center for Chemical Genomics
